Measurements: publication PMC4336329 (PLoS ONE, 2015)
Hit rate of the full screen: of about 310,000 compounds, about 14,000 (4.5%) showed an effect of 50% or more. Effects have a minus sign here. This is one part of a sample in which strong results are shown more often than they occur.

Biological target: human ether-à-go-go-related gene (hERG) potassium channel (human, UniProt Q12809)
Experiment: primary screen, population patch clamp on CHO cells stably expressing hERG; higher = less effect of the substance
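Further: peak tail current of the secondary pulse compared with the same well before compound.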

Sequence of human ether-à-go-go-related gene (hERG) potassium channel (Q12809 whole entry, looked up): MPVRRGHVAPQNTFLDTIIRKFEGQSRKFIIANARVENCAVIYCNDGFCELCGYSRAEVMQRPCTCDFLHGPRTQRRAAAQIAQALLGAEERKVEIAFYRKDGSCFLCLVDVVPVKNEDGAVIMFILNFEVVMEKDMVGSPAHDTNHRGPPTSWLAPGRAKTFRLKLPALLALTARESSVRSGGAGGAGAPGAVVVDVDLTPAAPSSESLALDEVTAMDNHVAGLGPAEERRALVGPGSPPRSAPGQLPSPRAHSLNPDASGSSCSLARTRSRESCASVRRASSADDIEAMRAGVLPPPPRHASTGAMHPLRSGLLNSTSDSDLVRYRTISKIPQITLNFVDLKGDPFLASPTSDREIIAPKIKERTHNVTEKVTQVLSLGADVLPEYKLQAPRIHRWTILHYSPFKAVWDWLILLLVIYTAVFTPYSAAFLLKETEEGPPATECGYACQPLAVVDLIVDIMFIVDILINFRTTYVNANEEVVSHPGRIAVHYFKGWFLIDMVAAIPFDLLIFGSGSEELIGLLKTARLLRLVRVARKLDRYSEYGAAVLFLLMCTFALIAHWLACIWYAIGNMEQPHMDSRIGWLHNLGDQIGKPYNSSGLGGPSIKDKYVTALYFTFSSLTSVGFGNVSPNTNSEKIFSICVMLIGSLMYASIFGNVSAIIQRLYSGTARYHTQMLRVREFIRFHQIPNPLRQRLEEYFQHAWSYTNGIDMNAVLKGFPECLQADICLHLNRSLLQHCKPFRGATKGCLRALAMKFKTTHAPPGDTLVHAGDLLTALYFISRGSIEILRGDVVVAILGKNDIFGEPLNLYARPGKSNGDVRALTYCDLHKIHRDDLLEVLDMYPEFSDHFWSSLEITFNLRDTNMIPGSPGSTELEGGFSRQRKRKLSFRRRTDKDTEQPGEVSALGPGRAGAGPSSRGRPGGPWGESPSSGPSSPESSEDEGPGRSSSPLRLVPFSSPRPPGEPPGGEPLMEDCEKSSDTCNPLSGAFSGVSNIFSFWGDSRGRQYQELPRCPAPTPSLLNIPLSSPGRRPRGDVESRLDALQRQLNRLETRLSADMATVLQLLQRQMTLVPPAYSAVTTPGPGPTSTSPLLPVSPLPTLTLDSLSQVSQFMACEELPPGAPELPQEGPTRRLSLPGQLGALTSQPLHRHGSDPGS

Row | SMILES | hERG current change (%, negative = inhibition) at 10uM
1 | O=C1Nc2ccccc2Oc2cc([N+](=O)[O-])cc(Oc3ccccc3)c21 | -24.5%
2 | O=C(C1CCC(=O)N(C2CC2)C1)N1CCC(Oc2ccccc2F)CC1 (stereo not drawn) | 2.26%
3 | O=C(Cc1ccc(S(=O)(=O)N2CCCC2)s1)NC1CCCCCC1 | -31.4%
4 | Cc1[nH][nH]c(=O)c1C(c1cc(Br)ccc1O)c1c(C)[nH][nH]c1=O | 12%
5 | CN(C)c1ccc(C(CNS(=O)(=O)c2ccc([N+](=O)[O-])cc2)N2CCOCC2)cc1 (stereo not drawn) | -25.9%
6 | CN(C)S(=O)(=O)c1ccc(F)c(C(=O)Nc2ccccc2C(=O)NC2CC2)c1 | -38.7%
7 | Cc1cc([N+](=O)[O-])ccc1NC(=O)C(C)N1CCN(c2ccccn2)CC1 (stereo not drawn) | -71.4%
8 | CCc1cc2c(Nc3ccc(O)cc3)nc(C)nc2s1.Cl | 8.46%
9 | Cc1ccccc1CN1CCN(C(=O)c2ccco2)CC1.O=C(O)C(=O)O | 7.41%
10 | N=c1c2c3c(sc2ncn1CCCN1CCOCC1)CCCCC3 | -51.2%
11 | O=C(CSc1nc2cc(Cl)ccc2c(=O)n1Cc1ccco1)Nc1ccc(S(=O)(=O)N2CCOCC2)cc1 | -13.6%
12 | O=C(CSc1nnc2ccc(-c3ccc(F)cc3)nn12)N1CCCC1 | -13.5%
13 | COc1ccc(C2CC(c3ccc(F)cc3)Nc3nc(N)nn32)cc1 (stereo not drawn) | -27%
14 | CCCCn1c(=NC(=O)c2ccco2)c(C(=O)OCC)cc2c(=O)n3ccccc3nc21 | -71.7%
15 | S=C(NCc1ccccc1)N1CCN(C2CCCCC2)CC1 | -62.6%
16 | OCCC1CN(Cc2ccc(-n3cccn3)cc2)CCN1Cc1ccccc1 (stereo not drawn) | -59.8%
17 | OC(CN1CCC(Cc2ccccc2)CC1)c1ccccc1 (stereo not drawn) | -52.9%

Row | SMILES | hERG current change (%, negative = inhibition) at 10uM
18 | CCn1c(CNC(=O)c2ccc3c(c2)OCO3)nnc1SCC(=O)Nc1ccccc1F | -6.31%
19 | Cc1ccc(C(=O)CCC(=O)N2CCC(C(N)=O)CC2)cc1 | 32%
20 | CCOc1ccccc1NC(=O)NC1(C(=O)N2CCOCC2)CCCCC1 | 15.6%
21 | Cn1c(SCC(=O)Nc2ccc(F)cc2)nc2c(c1=O)SCC2 | -6.44%
22 | CNCC(O)COc1ccccc1 (stereo not drawn) | -5.69%
23 | CCOC(=O)c1c(-c2ccccc2)csc1NC(=O)/C(C#N)=C/c1ccc(O)c(OC)c1 | -7.1%
24 | COCc1nnc(NC(=O)c2cccc(NC(=O)c3ccccc3)c2)s1 | -8.59%
25 | O=C(c1ccc(Cl)cc1)N1CCCCC(Cl)C1=O (stereo not drawn) | 7.57%
26 | O=C1c2ccccc2C(=O)N1Cc1nc2ccccc2c(=O)n1Cc1ccco1 | 21.3%
27 | CC(C)OCCCn1c(=NC(=O)c2cccs2)c(C#N)cc2c(=O)n3ccccc3nc21 | -77.6%
28 | Cc1ccc(CNC(=O)C2CC(=O)OC23CCCC3)c(C)c1 (stereo not drawn) | -0.109%
29 | Cn1ccnc1SCC(=O)c1cccc(C(F)(F)F)c1 | -27.8%
30 | O=C(Nc1ccc(N2CCOCC2)c(Cl)c1)c1ccc2c(c1)OCCO2 | -0.379%
31 | COc1ccc(/C=C2\SC(=S)N(CCCC(=O)NC3CCCC3)C2=O)cc1OC | -12.2%
32 | Cc1occc1-c1nnc(SCC(N)=O)n1Cc1ccccc1 | 3.5%
33 | O=C(c1cccc(S(=O)(=O)N2CCOCC2)c1)N(Cc1nnc(-c2ccccc2Cl)o1)C1CC1 | -24.9%
